Drawing on PubChem BioAssay (NCI), this text covers growth for 8 compounds.

Compounds without any hit were thinned out: in the full panel of roughly 83,000, 20% have a hit.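 Percent growth is the endpoint: 0 to 100 indicates growth inhibition (40 means 60% inhibition), 0 means no net growth, and negative values indicate cell death.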 Values without a mark were called inactive. Activity calls are given as the source filed them. Rule for the calls: active = growth percent below 10; inactive = the rest.

Holding throughout (test): NCI-60 one-dose screen, 48 h (100 = growth as untreated, 0 = no growth, -100 = all killed)
Holding throughout (details): 10 µM unless noted

Assay [1] concerns NCI-H23 lung.
Assay [2] has as its system NCI-H226 lung.
Assay [3] relates to NCI-H322M lung.
Assay [4] concerns HOP-62 NSCLC.
The subject of assay [5] is NCI-H460 lung.
Assay [6] concerns HOP-92 NSCLC.
Assay [7] relates to NCI-H522 lung.
Assay [8] has as its system A549/ATCC NSCLC.
The subject of assay [9] is 786-0 renal.
Assay [10] concerns COLO 205 colon.
In assay [11] the test system is DU-145 prostate.
Assay [12] relates to K-562 leukemia.
In assay [13] the test system is MALME-3M melanoma.
Assay [14] deals with MDA-MB-231 breast.
For assay [15], the system named is RXF 393 renal.
Assay [16] relates to SF-268 CNS.
For assay [17], the system named is SF-295 CNS.
Assay [18] relates to SF-539 CNS.
Assay [19] concerns UACC-257 melanoma.
The subject of assay [20] is M14 melanoma.

Turning to `COc1ccc(-c2nc3sc(-c4ccccc4)cn3n2)cc1`, the growth was 72% in [1]; 76.3% in assay [2]; 85.8% in assay [3]; 50.5% in [4]; 34.9% in assay [5]; 67.6% in assay [6]. In addition, the growth is 29.6% in [7]; 50.8% in assay [8]; 88% in [9]; 36.7% in assay [10]; 83.5% in assay [11]; 23.8% in [12]. The growth in assay [13] is 67.6%; in [14], 47%; in assay [15] it was 75.3%; in assay [16], 71.8%; in assay [17], 61.8%; in [18] it was 75.2%. Moreover, the values for the growth in assay [19] and in assay [20] were 71.8% and 28.4%, respectively.

For `COc1ccc(-c2[nH]ncc2-c2cc3c(c(OC)c2)OCC(=O)N3)cc1`, the growth in assay [1] was 30%; in [2], 61.8%; in [3] it was 43%; in assay [4] it was 27.2%; in assay [5] it was 5.89% (active); in [6] it was 63%. In addition, the growth in assay [7] was -47.2% (active); in assay [8], 35.2%; in assay [9], 27%; in assay [10], -24.9% (active); in assay [11], 14.8%; in [12], 12.6%. Moreover, the growth in assay [13] is 57.3%; in assay [14], 7.86% (active); in assay [15] it was -35.1% (active); in assay [16], 54%; in assay [17], 9.29% (active); in assay [18], -23.9% (active). Also, the growth is 59.8% in assay [19] and 11.6% in assay [20].

Take `CCC(=O)Nc1ccc(-c2nc(-c3cccc(OC)c3)c(-c3ccnc(Br)c3)[nH]2)cc1`: the growth in assay [1] is 76.9%; in assay [2] it was 55.1%; in [3], 67.4%; in assay [4], 75.3%; in assay [5], 49.4%; in [6], 61.4%. Also, the growth is 56.9% in [7]; 60.9% in assay [8]; 40.8% in [9]; 71.2% in assay [10]; 70.6% in assay [11]; 24.1% in assay [12]. Also, the growth was 69.4% in assay [13]; 71.8% in assay [14]; -22.8% (active) in assay [15]; 75.8% in assay [16]; 16.1% in [17]; 51.1% in assay [18]. For the same compound, the growth in assay [19] was 74.4%; in assay [20] it was 63.1%.

For the compound `COc1ccc(-c2cc(-c3cc(OC)c(OC)c(OC)c3)nc(N3CCOCC3)c2C#N)cc1`, the growth in assay [1] is 23.4%; in assay [2], 83.8%; in [3] it was 93.6%; in [4], 88.8%; in assay [5] it was 73.8%; in assay [6], 58.4%. In addition, the growth in assay [7] is 59.9%; in assay [8], 60%; in [9], 61.3%; in assay [10] it was 57.7%; in assay [11] it was 93.5%; in assay [12], 47.5%. In addition, the growth in assay [13] was 126%; in assay [14], 75.3%; in [15] it was 52.9%; in [16], 83.4%; in assay [17], 69.5%; in assay [18], 76.6%. In addition, the growth in assay [19] is 74.2%; in [20] it was 90.3%.

`FC(F)(F)c1cc(Nc2ccc3c(OCCCN4CCOCC4)cccc3n2)ccc1Cl`: the growth in [1] was 60.8%; in assay [2] it was 68.5%; in assay [3], 51.5%; in assay [4], 51.2%; in assay [5], 17.3%; in [6] it was 60.2%. Further, the growth in [7] is 49.5%; in assay [8], 30.5%; in [9] it was -42.1% (active); in assay [10] it was -38.1% (active); in assay [11] it was 55.9%; in assay [12], -31.6% (active). The growth is 54.3% in assay [13]; 10.1% in assay [14]; 23.9% in [15]; 54.6% in [16]; 0.167% (active) in [17]; 36.2% in assay [18]. Further, the growth was 96.6% in assay [19] and 40.4% in [20].

As for `CNCCCNc1nc2ccccc2c2c(=O)c3cc(OC)ccc3sc12`, the growth in [1] was 79.6%; in assay [2] it was 95.6%; in assay [3], 85.7%; in assay [4] it was 80.2%; in assay [5], 5.64% (active); in assay [6], 52.4%. Also, the growth is 85.7% in [7]; 76.1% in [8]; 79.1% in assay [9]; -1.42% (active) in assay [10]; 65.4% in assay [11]; -20.3% (active) in [12]. Further, the growth in [13] was 99.4%; in [14], 20%; in assay [15], 63.7%; in [16], 77.4%; in assay [17], 94.7%; in assay [18], 66.4%. Moreover, the growth is 99.1% in assay [19] and 29.9% in assay [20].

As to `CCN(CC)c1ccc(C2=NN(C(C)=O)C(c3cc(OC)c(OC)c(OC)c3)C2)cc1` (stereo not given), the growth in assay [1] is 23.5%; in [2] it was 9.31% (active); in assay [3], -3.75% (active); in [4] it was 40.7%; in assay [5], 13.4%; in [6], 20.6%. Also, the growth in assay [7] is -46.3% (active); in assay [8] it was 17.1%; in assay [9], 24%; in assay [10] it was -4.4% (active); in [11], -39.4% (active); in assay [12], -4.46% (active). Also, the growth in [13] was 21.7%; in [14], 3.7% (active); in [15] it was -44% (active); in assay [16], 18.8%; in assay [17], 7.69% (active); in assay [18], 2.39% (active). The results for the growth in assay [19] and in assay [20] were 55.9% and -28.8% (active), respectively.

For the compound `O=C(Cc1ccc(F)c(Cl)c1)Nc1cc(C2(C(F)(F)F)CC2)nn1Cc1ccccc1`, the growth was 55.3% in assay [1]; 43.2% in [2]; 89.6% in [3]; -32.7% (active) in assay [4]; 79% in assay [5]; -19.5% (active) in assay [6]. Besides, the growth in assay [7] is 58.2%; in [8], 60.3%; in assay [9], 34.6%; in assay [10], 66.3%; in [11], 89.8%; in assay [12], 77.1%. Further, the growth was 60.4% in assay [13]; 14.1% in assay [14]; -23.5% (active) in [15]; 17.1% in [16]; 24.8% in assay [17]; 50.6% in assay [18]. For the same compound, the growth in assay [19] was 91.1%; in [20], 70.8%.
